# Reference: PubChem BioAssay
# Active and inactive are the calls of the source.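 The calls were made as follows: active = visually confirmed hit in the image check and inhibition above 20%; inconclusive = visually confirmed hit but inhibition not above 20%; inactive = no visual hit in the image check.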
# Assay: endothelial E-selectin expression blockers – imaging, HUVEC, immunofluorescence, MLSMR starter and 10KST1 sets, primary screen (AID 487);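 as to inhibition: signal is fraction of cell area covered by stained E-selectin grains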;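 as to nuclei count: 100% = median nuclei count of all wells on the same plate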
# Settings: HUVEC TNFalpha-induced E-selectin immunofluorescence imaging, at 2 µM; inhibition: stronger effect = higher value; nuclei count: measured here: cell number, toxicity
SMILES,inhibition,nuclei count
Cc1ccc(-c2nnc3c4ccccc4c(C)nn23)cc1S(=O)(=O)N1CCN(C)CC1,11.3% (inactive),81.2%
CCN(CC)CCCNC1CCS(=O)(=O)C1 (stereo not drawn),-19.7% (inactive),118%
CN(C)CCCN1C(=O)c2oc3ccc(Cl)cc3c(=O)c2C1c1cccnc1 (stereo not drawn),-27% (inactive),122%
COc1ccc(CCn2c(-c3ccco3)nc3ccccc3c2=O)cc1OC,-99.5% (inactive),120%
O=C(CSc1nnc(-c2ccccc2)o1)N1CCc2ccccc2C1,-104% (inactive),121%
Cc1ccccc1NS(=O)(=O)c1cc(C(=O)N2CCCC2)ccc1C,9.5% (inactive),94.2%
Nc1c(C(=O)NCc2ccco2)nnn1Cc1ccccc1,-65.2% (inactive),115%
O=C(NCC(c1cccnc1)N1CCN(c2ccc(F)cc2)CC1)OCc1ccccc1 (stereo not drawn),-34.3% (inactive),126%
CCc1nnc(NC(=O)c2ccc(S(=O)(=O)NCC(C)C)cc2)s1,-73.7% (inactive),210%
O=C(CCNS(=O)(=O)c1ccc(Br)s1)N1CCCCC1,-86.3% (inactive),106%
CCCn1c(SCC(=O)NC(C)(C)C)nnc1C(C)C,19.4% (inactive),99.9%
CC(CN1CCCCC1)OC(=O)c1ccc2c(c1)OCO2 (stereo not drawn),-45.9% (inactive),103%
CC(C)(C)NC(=O)Cn1nnnc1-c1nonc1N,-94.7% (inactive),120%
CC1(C)CC(=O)C(C=NCc2ccc3c(c2)OCO3)=C(O)C1,-10.4% (inactive),93.7%
CN1CCN(c2nc(-c3ccncc3)nc3ccccc23)CC1,-133% (inactive),120%
COc1ccc(S(=O)(=O)NCc2ccc(C(=O)O)cc2)cc1,-91.6% (inactive),93.9%
COc1ccc(CC(=O)Nc2ccc(OC)c(NC(=O)c3ccco3)c2)cc1,-70.8% (inactive),146%
COc1ccc(NC(=O)C23CCC(C)(C(=O)C2)C3(C)C)cc1 (stereo not drawn),-111% (inactive),108%
Cc1ccc(-c2nc3cc(N)ccc3o2)cc1,-58.1% (inactive),115%
COc1cccc(C(=O)Nc2ccc(NC(C)=O)cn2)c1,-84.7% (inactive),123%

SMILES,inhibition,nuclei count
Cc1cnc(C(=O)Nc2ccc(N3CCN(C(=O)OC(C)(C)C)CC3)cc2)cn1,-1.6% (inactive),93.1%
O=C(CSc1nnnn1C1CCCC1)NCc1ccc2c(c1)OCO2,-15.5% (inactive),138%
CCC(C)(C(=O)NC1CCCC1)N(Cc1cccs1)C(=O)Cc1cccs1 (stereo not drawn),-7.8% (inactive),112%
CCOc1ccc2c(c1)n(CO)c(=S)n2CO,15.1% (inactive),105%
CCn1c(CSc2nnc(-c3cccnc3)n2-c2ccccc2C)nc2cc(C(=O)O)ccc21,-22.2% (inactive),161%
CCOC(=O)NC(=O)CSc1nnnn1-c1ccc(Cl)cc1,-90.3% (inactive),110%
Nn1cc(-c2ccccc2)nc1SCC(=O)N1CCN(S(=O)(=O)c2ccccc2)CC1,-23.8% (inactive),106%
COC(=O)C1=C(N)Oc2cc(C)n(Cc3ccncc3)c(=O)c2C1c1cccnc1 (stereo not drawn),10.9% (inactive),104%
COC(=O)C1CCN(C(=O)CN2C(=O)NC(CCc3ccccc3)C2=O)CC1 (stereo not drawn),-16.4% (inactive),110%
O=C(CSc1nnc(C2COc3ccccc3O2)o1)N1CCCc2ccccc21 (stereo not drawn),-80.9% (inactive),136%
CN(C)S(=O)(=O)N1CCN(C(=O)N(c2ccccc2)c2ccccc2)CC1,-122% (inactive),117%
COCC(C)NC(=O)CCS(=O)(=O)c1nc(-c2ccc(OC)cc2)cc(C(F)(F)F)n1 (stereo not drawn),-37.9% (inactive),192%
O=C(NCc1cccnc1)c1ccc(Cl)c(Cl)c1,16.9% (inactive),102%
CCN(CC)CCOC(=O)c1cccc(OC)c1,16.1% (inactive),98.7%
CN1CCN(c2ncnc3c2cnn3-c2ccc(Cl)cc2)CC1,-27.8% (inactive),122%
NC(=O)C1CCN(C(=O)c2cc3n(n2)C(C(F)(F)F)CC(c2ccco2)N3)CC1 (stereo not drawn),-83.5% (inactive),100%
CC(C)(C)c1ccc2c(c1)OCC(C(=O)O)O2 (stereo not drawn),14.6% (inactive),90.7%
Cc1cc(C)c2c(n1)nn1c(NCCCN3CCOCC3)cc(C)nc21,-19.1% (inactive),114%
Cc1n[nH]c(C)c1N1C(=O)c2cccc3cc(Br)cc(c23)C1=O,-36.7% (inactive),123%
